Screening data as filed in PubChem BioAssay.
HSD17B inh: blocks hydroxysteroid 17-beta dehydrogenase activity; recombinant HSD17B10, NADH fluorescence kinetic; Potency, µM (titrated, usually from 57.1 µM), most hits filed as inhibitors; hit rate 7.6% among 75,000;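 also: the protocol describes HADH2 (HSD17B10) and not the HSD17B4 of the title; nearly all actives have a fitted effect of over 70% in size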
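20 nM HADH2, pH 9.0 Tris/Tween; cpd preinc 15 min RT; start w/ 1 mM NAD+ + 90 uM b-hydroxybutyryl-CoA; kinetic fluor ex360/em450 q30s x 4 min; delta last-first.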
HADH2 inhib: blocks human hydroxyacyl-CoA dehydrogenase type II. Q99714. recombinant HADH2, NADH fluorescence, beta-hydroxybutyryl-CoA. Potency, µM (doses to about 57.1 µM), most hits filed as inhibitors. hit rate 3.4% among 73,000. AID 886; also: nearly all actives have a fitted effect of over 60% in size
Target sequence (Q99714 whole entry, looked up, one chain of several): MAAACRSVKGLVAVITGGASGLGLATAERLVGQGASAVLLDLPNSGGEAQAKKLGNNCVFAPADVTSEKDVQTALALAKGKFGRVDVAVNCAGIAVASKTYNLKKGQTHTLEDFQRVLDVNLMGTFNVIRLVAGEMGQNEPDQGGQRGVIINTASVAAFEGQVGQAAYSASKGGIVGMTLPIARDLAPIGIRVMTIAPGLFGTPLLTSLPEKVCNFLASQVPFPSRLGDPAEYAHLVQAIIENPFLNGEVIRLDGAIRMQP
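20 nM HADH2 + cpd, 15 min RT; add 1 mM NAD+/90 uM beta-hydroxybutyryl-CoA; kinetic fluorescence 360/450 nm, 4 min. Tris-HCl pH 9.0, 0.01% Tween-20.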
AID923: qHTS Assay for Allosteric/Competitive Inhibitors of Caspase-1: Spectroscopic Profiling in AFC Spectral Region | compound fluorescence, AFC spectral region (405/520 nm) | Potency, µM (highest dose often 57.5 µM), usual class: activators | hit rate 1.1% among 75,000
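Titrations up to 57 uM read every 20 sec for 3 min (405/520 nm) with 50 nM caspase 1 and 5 uM Ac-WEHD-AFC, pH 7.5 HEPES buffer. Fluorescence-vs-time intercept gave baseline, scaled against on-plate AFC standard.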
CRE-bla Fsk: CRE-bla signaling modulation under forskolin stimulation; hit rate 2.5% among 71,000; CHO CRE-bla reporter (cAMP response element driving beta-lactamase), forskolin EC10, beta-lactamase ratio; Potency, µM (titrated, usually from 38.2 µM), actives largely listed as activators; active = well fitted activation curve with a large enough effect in the signal ratio, with a control signal flat, not every such curve was filed as active; inconclusive = small, poorly fitted or top-dose-only effect, or effect the other way, or a change in a side signal; the % refers to the signal ratio
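qHTS titration format; CRE-bla CHO reporter; stimulus EC10 NKH 477, a water-soluble forskolin. Read: CCF4 460/530 nm ratio. Potency expressed as AC50 for activators or inhibitors.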
4-MU autofl: 4-MU region autofluorescence | compound autofluorescence, 340/450 nm, 4-MU equivalents; stronger effect = higher value | hit rate 11% among 59,000 | max dye-equivalent concentration, M; in the data active = max dye-equivalent concentration above about 10 nM; inconclusive = mostly about 1.1 nM to 9.6 nM
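Intrinsic fluorescence at 340/450 nm (ex/em) was read after 15 min at room temperature in pH 8.0, 100 mM Tris. Each compound concentration expressed as 4-MU-equivalent concentration from a six-point 4-MU standard series on each plate.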
A350 autofl: compound fluoresces in the Alexa 350 spectral region; hit rate 11% among 59,000; AID 590; max dye-equivalent concentration, M; Compound autofluorescence, 340/450 nm, Alexa 350 dye-equivalents; stronger effect = higher value; in the data active = max dye-equivalent concentration above about 10 nM; inconclusive = mostly about 1.1 nM to 9.6 nM
Each line names hits and unclear results; the compound was inactive in the other large screens. Rows were chosen to be rich in hits. Some 14% of all compounds tested hit in one or more screens of this group. Unless noted, calls follow the shape of the dose curve; as a rule, active = well fitted curve in the direction sought with a large enough effect; inconclusive = small, poorly fitted or top-dose-only effect, or another doubt; inactive = no such curve, though single readings can be large; an effect the other way counts as inactive or inconclusive.

N#Cc1c2n(c3c(=O)n(Cc4ccc(Cl)cc4)cnc13)CCCC2	CRE-bla Fsk 10µM (no result: 4-MU autofl, A350 autofl)
Cc1nc(NCCc2cnc[nH]2)c2oc3ccccc3c2n1	none
C=CCNc1ncnc2c1[nH]c1ccccc12	HSD17B inh 32µM, 4-MU autofl 2.6e-08M, A350 autofl 2.9e-08M
CN1C(=O)CSc2ccc(NC(=O)Nc3ccccn3)cc21	none
COc1ccc(CNC(=O)c2ccc(N3CCCC3=O)cc2)cc1	4-MU autofl 1.3e-08M, A350 autofl 1.3e-08M
Cc1ccc(-n2c3c(cc(C(=O)N4CCN(C)CC4)c2=O)C(=O)CC(C)(C)C3)cc1	none
NCCOB(c1ccccc1)c1ccccc1	CRE-bla Fsk inconclusive (no result: 4-MU autofl, A350 autofl)
NC(Cc1cnc[nH]1)C(=O)Nc1ccc2ccccc2c1 (centres undefined)	none (no result: HADH2 inhib, CRE-bla Fsk, 4-MU autofl, A350 autofl)
CCCCCCOC(=O)C(C#N)c1nc2ccccc2nc1N1CCN(CC)CC1 (centres undefined)	CRE-bla Fsk inconclusive, 4-MU autofl inconclusive, A350 autofl inconclusive
COCCNc1ncnc2ccc(-c3ccccc3OC)cc12	HSD17B inh 25µM, HADH2 inhib inconclusive, CRE-bla Fsk inconclusive
O=C(c1ccco1)N1CCN(CC(O)Cn2c3ccccc3c3ccccc32)CC1 (centres undefined)	none
Fc1cccc(-c2cc3nc4c(c(N5CCOCC5)n3n2)CCCC4)c1	HSD17B inh inconclusive, HADH2 inhib 25µM, CRE-bla Fsk 10µM, 4-MU autofl 5.3e-08M, A350 autofl 3.5e-08M
CCOC(=O)N1CCC(NC(=O)CS(=O)Cc2nc(-c3ccc(OC)c(OC)c3)oc2C)CC1 (centres undefined)	HSD17B inh 25µM, CRE-bla Fsk inconclusive
CCN1CCN(C(=O)c2cc3cc4cc(OC)ccc4nc3s2)CC1	HSD17B inh 25µM, CRE-bla Fsk inconclusive, 4-MU autofl 1.3e-07M, A350 autofl 1.3e-07M
COc1cccc(C2CC(=O)N3CN(c4cccc(Cl)c4C)CSC3=C2C#N)c1OC (centres undefined)	HSD17B inh inconclusive, HADH2 inhib 1.6µM, CRE-bla Fsk inconclusive (no result: 4-MU autofl, A350 autofl)
CN(C)C(=O)c1ccc(-c2ccc3ncnc(NCc4cccs4)c3c2)cc1	HSD17B inh 25µM, HADH2 inhib inconclusive, CRE-bla Fsk inconclusive
CCCCOC(=O)C(C#N)c1nc2ccccc2nc1N1CCOCC1 (centres undefined)	CRE-bla Fsk inconclusive, 4-MU autofl inconclusive, A350 autofl 2.5e-08M
CO/N=C1/[C@H]2O[C@@H]2[C@@H](O)[C@H]2[C@H]1CCn1c(=O)n(-c3ccccc3)c(=O)n12	none (no result: CRE-bla Fsk, 4-MU autofl, A350 autofl)
O=C(NS(=O)(=O)c1ccc2c(c1)OCCO2)c1ccccc1	4-MU autofl 5.6e-07M, A350 autofl 5.5e-07M
O=C(NCCN1CCCCCC1)c1ccc(N2CCCC2=O)cc1	4-MU autofl 1.9e-08M, A350 autofl 1.8e-08M
COC(=O)c1ccccc1NC(=O)NCc1ccco1	none
COCC(=O)NCCNc1nc2ccc(C)cc2cc1C	HSD17B inh 32µM, 4-MU autofl 4.4e-08M, A350 autofl 4.3e-08M
COc1ccc(OC)c(C2CC(=O)N3CN(c4cccc(Cl)c4C)CSC3=C2C#N)c1 (centres undefined)	HSD17B inh 32µM, HADH2 inhib 1.3µM (no result: 4-MU autofl, A350 autofl)
COC(=O)c1ccccc1NC(=O)NCc1ccccn1	HSD17B inh 25µM
CC(=O)Nc1nc(-c2cccs2)cs1	HADH2 inhib inconclusive, 4-MU autofl inconclusive, A350 autofl inconclusive
COc1ccccc1-c1ccc2ncnc(N(C)C)c2c1	CRE-bla Fsk inconclusive
CCCCN(C)CCCNC(=O)c1ccc(N2CCCC2=O)cc1	4-MU autofl 1e-08M, A350 autofl inconclusive
Cc1cc(=O)[nH]c(SCc2nc3ncccn3c2Br)n1	HSD17B inh 32µM, HADH2 inhib inconclusive, CRE-bla Fsk inconclusive, 4-MU autofl 2.5e-07M, A350 autofl 3.3e-07M
CCOc1ccc2nc(NCCNC(=O)C3CC3)c(C)cc2c1	HSD17B inh 32µM, 4-MU autofl 3.8e-07M, A350 autofl 3.5e-07M
COc1ccc2c(c1OC)C(=O)N(c1ccccn1)C2	HSD17B inh 25µM, HADH2 inhib inconclusive, CRE-bla Fsk 10µM
